Inconclusive results are not listed. Active and inactive are the calls of the source. Calls come from the whole dose curve; as a rule, active = well fitted curve in the direction sought with a large enough effect; inconclusive = small, poorly fitted or top-dose-only effect, or another doubt; inactive = no such curve, though single readings can be large or run the other way. Peptide text beside a SMILES is read from it. * marks the point of attachment. Octanoyl = CCCCCCCC(=O)*
Assay: HPAF-II 18hr Apoptosis Induction qHTS against the NCATS CANVASS Library (AID 1347360); note: 0% is about no effect
Conditions: HPAF-II caspase-3/7 luminescence; series mostly up to 46.1 µM; caspase activation: at the top concentration
Source text: Natural products and their derivatives continue to be wellsprings of nascent therapeutic potential. However, many laboratories have limited resources for biological evaluation, leaving their previously isolated or synthesized compounds largely or completely untested. To address this issue, the Canvass library of natural products was assembled (https://tripod.nih.gov/canvass), in collaboration with academic and industry researchers, for quantitative high-throughput screening (qHTS) across a diverse set of cell-based and biochemical assays. The pure (>85% purity by liquid chromatography/mass spectrometry [LC/MS]) Canvass library of 346 natural products were submitted by 45 academic laboratories and companies around the world. We collected pure natural products to circumvent deconvolution and structure elucidation due to time and resource limitations. The library was formatted into 1536-well plates and evaluated in 50 qHTS (in an 11-pnt concentration series) bioassays with broad scope of disease-relevant mechanisms. The resulting data set from 50 different assays was then systematically analyzed to identify overall trends and specific natural products with interesting biological activities. Reported herein are the results of each individual qHTS and their corresponding assay protocol. The Caspase-Glo (R) (Promega) is a homogeneous, luminescent assay that measures caspase activity. The detection substrate contains tetrapeptide sequence DEVD in an "add-mix-measure" format. The reagent generates a luminescent signal produced by a thermostable luciferase. The luminescence is proportional to the amount of caspase activity in the assay reaction. National Center for Advancing Translational Sciences (NCATS), Rockville, MD National Institute of Health (NIH), Bethesda, Maryland
Cancer Cell Apoptosis Assay 1. In a 1536 well, white solid bottom tissue culture plates (Corning 7494), HPAF-II cancer cells in DMEM + 10% FBS + 1% P/S media were dispensed in each well at a final concentration of 500 cells / well (5uL volume) using the Multidrop Combi (Thermo Fisher Scientific) dispenser. 2. Compounds were pin transferred (~23nL volume) via Wako Pin-tool (Wako Automation, Richmond VA) equipped with a 1536 pin head. The assay plates were treated with compounds in a concentration series with a final concentration range of 0.17nM to 103uM. 3. Doxorubicin was used as a control in a 16pnt titration (1mM; 1:2 dilution; 16-points; n = 2; column 3, rows 1 - 32) and was pin transferred via Wako Pin-tool equipped with a 1536 pin head. The final concentration range of doxorubicin is 0.1nM - 4uM. 4. The assay plates were incubated for 18 hours at 37 degrees C/5% CO2/95% Rh. 5. 3uL Caspase-Glo 3/7 (R) (Promega) detection reagent was then added to the assay plates (columns 2 - 48, rows 1 - 32) and incubated at room temperature, covered from light, for 15 min. 6. Luminescence signal was acquired via the ViewLux plate reader (PerkinElmer) using a clear filter, 20 second exposure and 2x binning settings.

Row | SMILES | caspase activation | Potency
1 | C=C1C[C@@]23C=CC(=O)[C@@](C)(CCC(=O)Nc4c(O)ccc(C(=O)O)c4O)C2C[C@@H]1C(O)C3 (stereo not given in full) | 1.67% (inactive) | –
2 | C=C1C[C@@]23C=CC(=O)[C@@](C)(CCC(=O)Nc4c(O)ccc(C(=O)O)c4O)C2C[C@@H]1CC3 (stereo not given in full) | 2.87% (inactive) | –
3 | CCCCCCCC(=O)N[C@@H](CC(C)C)C(=O)N[C@H](C=O)CCC(=O)O (Octanoyl-Leu-Glu-aldehyde) | -2.2% (inactive) | –
4 | CC1C(=O)C23CCC1C[C@@]21O[C@H]2C(C)(C)C=CC(=O)[C@@]23COC1=O (stereo not given in full) | 3.63% (inactive) | –
5 | CN1CC[C@]2(c3cccc4c3N[C@@H]3N(C)CC[C@]43[C@@]34CCN(C)[C@@H]3Nc3c([C@]56CCN(C)[C@H]5Nc5ccccc56)cccc34)c3ccccc3N[C@H]12 | 11.9% (inactive) | –
6 | CCC[C@@H](C)/C=C(\C)[C@H](O)[C@H](C)/C=C/CC[C@@H](O)[C@H](C)[C@H](O)[C@H](C)[C@H](O)[C@H](C)[C@H]1O[C@H]([C@H](C)C(=O)O)CC[C@@H]1C | 0.848% (inactive) | –
7 | C/C(=C\[C@H](C)C(=O)CCCC1CC(=O)NC(=O)C1)[C@@H]1OC(=O)/C=C/CC/C=C/C[C@@H](O)[C@@H]1C | 8.21% (inactive) | –
8 | C=C1C(=O)O[C@H]2C[C@H](C)[C@@H]3CC(=O)C(C)=C3[C@H](O)[C@H]12 | 6.12% (inactive) | –
9 | CC1(C)[C@H](Br)CC[C@]23C[C@]4(C)C(=O)CC12C[C@H]34 | -1.7% (inactive) | –
10 | CNc1ccc(Cl)cc1C(=O)OC[C@]1(C)[C@H]2CC[C@]3(C)[C@@H](C[C@@H](OC)[C@H](C)[C@H]3C3=C(O)C(=O)OC3O)[C@]2(C)CC[C@H]1O (stereo not given in full) | -2.51% (inactive) | –
11 | COc1c(O)cc2oc(-c3ccccc3)cc(=O)c2c1O | -7.54% (inactive) | –
12 | CC(=O)O[C@H]1CC[C@@]2(C)C(CC[C@]3(C)C2CC=C2C4CC(C)(C)CC[C@]4(C)CC[C@]23C)C1(C)C (stereo not given in full) | -2.69% (inactive) | –
13 | C=C(C)[C@@H]1CC[C@]2(C)CC[C@]3(C)[C@H](CC[C@@H]4[C@@]5(C)CC[C@H](O)C(C)(C)[C@@H]5CC[C@]43C)[C@@H]12 | – | inactive
14 | CC1=CC2=C[C@H](C)C[C@@]23OC(=C(C)C3=O)CC(C)(C)/C=C/C1=O | -6.34% (inactive) | –
15 | C/C=C1/CC[C@@H]2c3[nH]c4ccccc4c3CCN2C1 | -2.4% (inactive) | –
16 | CC(O)/C=C/C1(O)C(C)(C)CC(O)CC1(C)O (stereo not given) | 2.44% (inactive) | –
17 | COc1cc(/C=C/C(=O)O)ccc1O | -0.426% (inactive) | –
18 | O=c1cc(-c2ccc(O)cc2)oc2c([C@@H]3OC(CO)[C@H](O)[C@@H](O)[C@H]3O)c(O)cc(O)c12 (stereo not given in full) | -0.552% (inactive) | –
19 | COc1cc(O)c2c3c(c(O)cc(C)c13)C(=O)OC2 | 3.24% (inactive) | –
20 | C[C@@H]1O[C@@H](Oc2c(-c3ccc(O)cc3)oc3cc(O)cc(O)c3c2=O)[C@H](O)[C@H](O)[C@H]1O | -2.33% (inactive) | –

Row | SMILES | caspase activation | Potency
21 | CC[C@@H]1C[C@@]2(CC)OC(=O)[C@@]3(CC)OC(=O)[C@@H]1[C@@H]23 | 3.09% (inactive) | –
22 | O=c1cc(-c2ccc(O)c(O[C@@H]3O[C@H](CO)[C@@H](O)[C@H](O)[C@H]3O)c2)oc2cc(O[C@@H]3O[C@H](CO)[C@@H](O)[C@H](O)[C@H]3O)cc(O)c12 | 2.85% (inactive) | –
23 | C1=C2CCCN[C@@H]2[C@@H]2CCN3CCCC[C@@H]3[C@H](C1)C2 | 2.33% (inactive) | –
24 | CC1(C)CC[C@]2(C(=O)O)CC[C@]3(C)C(=CC[C@@H]4[C@@]5(C)C[C@@H](O)[C@H](O)C(C)(C)[C@@H]5CC[C@]43C)[C@@H]2C1 | 2.97% (inactive) | –
25 | C/C=C/C=C/C1(O)C2C=C3C(=O)CC45C(=O)C(O)=C(C)C(=O)C4C1C1(C(=O)C(O)=C(C)C(=O)C351)C2C (stereo not given) | 1.96% (inactive) | –
26 | CS/C=C/C(N)=O | -2.03% (inactive) | –
27 | C=C(NC(=O)c1csc(-c2nc3c(cc2O)-c2nc(cs2)C(=O)NC(C(C)O)C(=O)N/C(=C(\C)O)c2nc(cs2)C(=O)NC2c4nc(cs4)C(=O)NC(COC(=O)c4c5c6c(cccc6n4O)COC(=O)[C@@H](OC4C[C@](C)(O)[C@H](N(C)C)[C@H](C)O4)C2OC5)c2nc-3cs2)n1)C(N)=O (stereo not given in full) | 4.53% (inactive) | –
28 | CC(C)=CCC/C(C)=C/Cc1c(O)c(CC=C(C)C)c(O)c2c(=O)c3cc(O)ccc3oc12 | 8.22% (inactive) | –
29 | CC1(C)CCC[C@]2(C)[C@@H]1CC[C@@]13C[C@@H](CC[C@H]12)C(C)(O)C3 (stereo not given in full) | -0.74% (inactive) | –
30 | C=C1C(=O)O[C@H]2[C@H]1CC/C(CO)=C\CC[C@@]1(C)O[C@@H]21 | 5.56% (inactive) | –
31 | COC1C(O)C(OC(N)=O)C(Oc2ccc3c(O)c(NC(=O)c4ccc(O)c(CC=C(C)C)c4)c(=O)oc3c2C)OC1(C)C (stereo not given) | -0.899% (inactive) | –
32 | CC(=O)NC[C@@H]1O[C@H](CC/C=C(C)/C(C)=C/C=O)[C@H](C)C[C@H]1O | -0.932% (inactive) | –
33 | C/C1=C\CC(=O)/C=C/C=C\c2csc(n2)[C@@H](C)NC(=O)C[C@@](S)([C@@H](C)C(=O)O)CC1 | 1.68% (inactive) | –
34 | O=C(OC1Cc2c(O)cc(O)cc2OC1c1cc(O)c(O)c(O)c1)c1cc(O)c(O)c(O)c1 (stereo not given) | 4.32% (inactive) | –
35 | C[C@@H]1C(=O)[C@]23CC[C@H]1C[C@]21O[C@H]2C(C)(C)C=CC(=O)[C@@]23COC1=O | 4.57% (inactive) | –
36 | CCCCCCCCC[C@@H]1C[C@@H]2CC[C@H]3[C@@H](C(=O)OCCCCN=C(N)N)[C@@H](C)N=C(N1)N23 | -2.09% [at 27.5 µM] (inactive) | –
37 | CO[C@H]1/C=C/CC[C@@H](S[C@@H]2O[C@H](CO)[C@@H](O)[C@H](O)[C@H]2O)CC(=O)O[C@@H](/C(C)=C/[C@H](C)C(=O)CCCC2CC(=O)NC(=O)C2)[C@@H](C)[C@@H]1O | 9.54% (inactive) | –
38 | C[C@@H](CCC[C@]1(C)C(=O)C=C[C@]23C[C@H]4C[C@H](O[C@@]4(C)C2)C31)C(=O)N[C@@H](CO)C(=O)O (stereo not given in full) | 0.545% (inactive) | –
39 | COc1ccc([C@@H]2c3cc(OC)c(OC)cc3C(=O)[C@H](C)C2C)cc1OC (stereo not given in full) | 1.74% [at 9.19 µM] (inactive) | –
40 | C=C1C[C@@]23C=CC(=O)[C@@](C)(CCCC(C)C(=O)O)[C@@H]2C[C@@H]1CC3 (stereo not given in full) | 3.13% (inactive) | –
